# Bioassay records from PubChem BioAssay.
# Compounds with a hit are over-represented: about 2% of the library has one in this group of screens.
# Rango release inh = prevents RanGTP from dissociating the Rango-importin beta complex; O95149+P62826; Biochemical FRET Rango-importin beta, RanGTP-induced dissociation; Potency, µM (highest dose often 46.1 µM), for inactives: at the highest dose activity change, negative = inhibition; 340,000 tested, 0.071% active; AID 540253; calls by dose curve; further: % of control where 0% means no effect; nearly all actives have a fitted effect of over 45% in size
#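 Compounds sat 5 min at room temperature with 0.1 uM Rango biosensor plus 0.25 uM importin beta, then FRET pre-read. RanGTP-RCC1 (0.6 uM Ran, 2mM GTP, 0.2 uM RCC1) added for 45 min, and the CFP/YFP post-read measured blocked complex dissociation.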
# Abeta yeast res = compounds reversing amyloid beta toxicity in yeast. yeast expressing A-beta42, growth rescue, OD600, 48 h; response scale: 0% DMSO, 100% iron-clioquinol control. Potency, µM (doses to about 46.1 µM), most hits filed as activators. 410,000 tested, 0.063% active. AID 1347071; further: nearly all actives have a fitted effect of over 55% in size
#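 Growth rescue measured by 600 nm absorbance after 48 h yeast culture at 30 C with compound. Values normalized between DMSO and an equimolar ferric chloride plus clioquinol control.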
# S-ASM inh = human S-ASM enzyme inhibition. P17405. placental ASM, HMU-PC fluorogenic substrate, 60 min. Potency, µM (highest dose often 57.5 µM), for inactives: top-dose activity change, negative = inhibition, hits mostly inhibitors. 340,000 tested, 0.006% active
# Target sequence (P17405 47-631 limits assumed): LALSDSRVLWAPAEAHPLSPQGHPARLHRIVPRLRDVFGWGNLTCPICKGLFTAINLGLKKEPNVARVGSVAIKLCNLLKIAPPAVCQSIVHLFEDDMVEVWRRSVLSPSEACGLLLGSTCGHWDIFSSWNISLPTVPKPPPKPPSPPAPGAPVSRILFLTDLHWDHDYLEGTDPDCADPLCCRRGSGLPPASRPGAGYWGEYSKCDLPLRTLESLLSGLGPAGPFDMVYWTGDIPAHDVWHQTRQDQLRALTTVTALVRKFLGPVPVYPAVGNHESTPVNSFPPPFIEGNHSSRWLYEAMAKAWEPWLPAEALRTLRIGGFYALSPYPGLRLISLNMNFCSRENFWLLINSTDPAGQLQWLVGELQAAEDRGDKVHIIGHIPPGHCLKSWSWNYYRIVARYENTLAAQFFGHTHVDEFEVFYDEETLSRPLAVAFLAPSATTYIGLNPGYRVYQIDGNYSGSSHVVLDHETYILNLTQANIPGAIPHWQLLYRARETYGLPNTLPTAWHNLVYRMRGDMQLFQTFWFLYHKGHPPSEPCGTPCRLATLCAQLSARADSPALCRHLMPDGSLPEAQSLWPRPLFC
#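 Human placenta-derived ASM preincubated with compound 10 min at room temperature, then reacted with 9 uM (final) fluorogenic HMU-PC substrate for 60 min at 37 C. Stop solution raises pH to 10; fluorescence read at Ex 386/Em 447 nm.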
# TDP43 rescue = inhibitors of TDP-43 toxicity in yeast; TDP-43 expressing yeast growth rescue, BacTiter-Glo, 24 h; Potency, µM (highest dose often 46.1 µM), without a hit: at the top dose growth rescue (activation), hits mostly activators; 410,000 tested, 1.8% active; AID 652104; further: % of control where 0% means no effect; nearly all actives have a fitted effect of over 50% in size
#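 Growth rescue of TDP-43-toxic yeast measured as ATP luminescence (BacTiter-Glo). Cells grown to mid-log in raffinose, induced in galactose at OD600=0.02, exposed to compound 24 hr at 30 deg C.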
# Rango complex inh = inhibitors of Rango-importin beta complex formation | Potency, µM (titrated, usually from 92.2 µM), without a hit: top-dose inhibition of complex formation | Q14974 | 340,000 tested, 0.031% active | Rango CFP/YFP FRET sensor + importin beta, 45 min; calls by dose curve;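 further: 0% = DMSO wells and 100% = buffer wells lacking importin beta; nearly all actives have a fitted effect of over 15% in size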
#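 FRET biosensor (snurportin 1 IBB flanked by EYFP and cerulean), 50 nM, with compound 5 min, then 0.125 microM importin beta in PBS, 1 mM DTT, 0.02% Tween-20, 0.1% BSA. CFP/YFP ratio read after 45 min at room temperature; pre-read flags interference.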
# aSyn rescue = alpha-synuclein toxicity inhibition in yeast. 370,000 tested, 0.14% active. Potency, µM (doses to about 46.1 µM), without a hit: top-dose growth rescue (activation), hits mostly activators. Yeast expressing alpha-synuclein, growth rescue, BacTiter-Glo, 24 h; further: % of control where 0% means no effect; nearly all actives have a fitted effect of over 65% in size
#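 Screening used galactose-induced yeast with toxic alpha-synuclein levels, exposed to compound for 24 hr at 30 deg C. Cell growth, read with BacTiter-Glo luminescence, gave the measured signal.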
# The depositor's hits bear a star; i = inactive; ? = inconclusive; . = no result shown. Unless noted, the call rests on the fitted dose curve; in most records, active means well fitted curve in the direction sought with a large enough effect; inconclusive means small, poorly fitted or top-dose-only effect, or another doubt; inactive means no such curve, though single readings can be large; an effect the other way counts as inactive or inconclusive. Potency means the concentration at half of the fitted maximal effect.
SMILES,Rango release inh,Abeta yeast res,S-ASM inh,TDP43 rescue,Rango complex inh,aSyn rescue
COc1cccc(-n2c(=O)c3cc(OC)c(OC)cc3n(CC(=O)Nc3ccc(F)cc3)c2=O)c1,.,i,.,8.1%,.,.
COc1cccc(NC(=O)CC2C(=O)OCCN2Cc2ccccc2)c1 (stereo not given),.,i,.,?,.,.
CCOC(=O)c1c(/N=C/C2=C(O)CCCC2=O)sc(C)c1C,?,i,.,-11.0%,?,0.8%
Cc1ccc(S(=O)(=O)NC(=O)C2(C)CCN2C(=O)C2(c3ccc(Cl)cc3)CCC2)cc1 (stereo not given),.,i,.,?,.,-6.7%
CSc1nccc(-c2c(-c3ccc(Cl)cc3)noc2C)n1,4.1%,i,-11.3%,17.8µM*,0.1%,-13.9%
COc1ccc(CCNc2nc(-c3sc(C)nc3C)cs2)cc1OC,-11.6%,i,-3.9%,22.4µM*,-0.1%,-0.1%
O=c1cc(-c2ccc(C3CCCCC3)cc2)[nH][nH]1,-1.2%,i,-1.5%,17.8µM*,3.4%,10.3%
Cc1ccc(C2=CC(=O)C[C@H](c3ccc(F)cc3)C2)cc1,0.3%,i,-13.4%,15.8µM*,-0.5%,14.4%
CCCN(C(=O)c1ccco1)c1nnc(-c2ccccc2C)s1,-1.4%,i,1.1%,12.6µM*,0.0%,-17.9%
COc1ccc(-c2sc3ccc(N4CCOCC4)cc3c2C#CCO)cc1,-19.0%,i,33.9%,14.1µM*,0.7%,-9.5%
Cc1ccccc1CS(=O)(=O)c1ncc(Cl)c(C(=O)Nc2ccc(F)cc2)n1,1.9%,i,0.4%,11.2µM*,-1.2%,-1.4%
COc1ccc(N2CCN(S(=O)(=O)c3ccc(CC(C)C)cc3)CC2)cc1,.,i,.,0.0%,.,.
Cc1nn(C)c(C)c1/C=C/C(=O)O,-9.3%,i,-1.7%,16.8%,-2.2%,7.7%
CC(C)c1ccc2oc(-c3cc(NC(=O)c4cccnc4)ccc3Cl)nc2c1,.,i,.,15.8µM*,.,.
O=C(NCCc1ccc(Cl)cc1)c1ccc(CS(=O)(=O)Cc2ccccc2F)o1,.,i,.,?,.,.
Nc1ncnc2c1nc(Sc1ccc(Cl)cc1)n2[C@H]1OC2COP(=O)(O)O[C@H]2[C@@H]1O (stereo not given in full),.,.,.,.,.,-4.1%
O=C(NCc1ccccc1)C1Cc2c(-c3ccc4c(c3)OCO4)ccnc2O1 (stereo not given),.,i,.,35.5µM*,.,2.7%
COc1cc2nc(N3CCOCC3)nc(NC3CCN(Cc4ccccc4)CC3)c2cc1OC,.,.,.,.,.,8.9%
O=C(Nc1ccccc1)OCC1COC(c2ccccc2)(c2ccccc2)O1 (stereo not given),4.1%,i,?,20µM*,-5.3%,11.5%
O=C1C2C(C(=O)N1/N=C/c1ccc([N+](=O)[O-])o1)C1C=CC2C12CC2 (stereo not given),-5.2%,i,-0.3%,17.8µM*,-1.8%,26.0%
CN(c1ncnc(N)c1[N+](=O)[O-])C1CCCCC1,-5.9%,i,-1.2%,12.6µM*,1.2%,4.5%
COc1ccc(CNC(=S)Nc2ccccc2)cc1Cl,15.4%,?,-1.2%,16.8%,-2.6%,6.3%
Cc1cc(C)cc(N2CC(c3nc(-c4ccccc4C)no3)CC2=O)c1 (stereo not given),.,i,.,19.3%,.,.
O=C(COC(=O)Cc1c(Cl)cccc1Cl)NC1CCCC1,0.9%,i,-2.0%,20µM*,-0.9%,11.7%
COc1cccc2c1cc1c(=O)n(CC(=O)NCc3ccco3)nc(C)n12,.,i,.,2.5%,.,.
SMILES,Rango release inh,Abeta yeast res,S-ASM inh,TDP43 rescue,Rango complex inh,aSyn rescue
COc1ccc(CC(=O)O/N=C(\N)c2ccc(OC)cc2)cc1,-13.4%,i,-1.3%,17.8µM*,0.2%,11.2%
CCOc1ccc2c(c1)c(=O)c(C(=O)c1ccc3c(c1)OCO3)cn2Cc1ccc(F)cc1,.,i,.,-11.3%,.,.
COc1ccc(C(=O)Nc2cc(OC)cc(OC)c2)cc1,-13.3%,i,-1.2%,29.3%,3.1%,-7.5%
CCN(CC)c1ccc(C2Nc3ccccc3-c3cc(C)nn32)cc1 (stereo not given),.,i,.,?,.,.
CC1(C(=O)NS(=O)(=O)c2ccccc2Cl)CCN1C(=O)c1cccc2ccccc12 (stereo not given),.,i,.,?,.,5.6%
O=C(CN1CCN(CC(=O)Nc2ccccc2C(F)(F)F)CC1)Nc1ccccc1F,1.9%,i,-1.9%,9.6%,1.9%,-1.4%
